# Where a name gives a salt, the structure may show the parent alone.
# Tested on: Saccharomyces cerevisiae BY4741 SeMeCo community
# Test: z-score of subpopulation abundance vs DMSO median, subpopulation auxotrophic for LU; higher = larger share of this subpopulation than in DMSO controls
# Conditions: 10 µM; 24 h; SM minimal medium; subpopulation (auxotrophy): LU
# Method: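 Fluorescent four-plasmid SeMeCo (self-establishing metabolically cooperating S. cerevisiae BY4741 community; plasmids pH-mRuby2, pL-mWasabi, pU-eCFP, pM-TagRFP657) was grown 24 h in minimal SM medium with each Selleck FDA-approved drug at 10 µM in 384-well plates. Cells were fixed and imaged by high-content confocal microscopy. For each auxotrophic subpopulation (and the prototroph), a z-score gives the deviation from the DMSO vehicle-control population median.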
row,Compound,z-score of subpopulation abundance
1,C#C[C@]1(O)CC[C@H]2[C@@H]3CCC4=CCCC[C@@H]4[C@H]3C(=C)C[C@@]21CC [Desogestrel],0.22
2,NC(=N\CCCCCC/N=C(N)/N=C(\N)Nc1ccc(Cl)cc1)/N=C(\N)Nc1ccc(Cl)cc1 [Chlorhexidine diacetate],-1.43
3,COC(=O)C1=C(C)NC(C)=C(C(=O)OC2CCCN(Cc3ccccc3)C2)C1c1cccc([N+](=O)[O-])c1 (stereo not given) [Benidipine HCl],0.07
4,CN1CCOC(c2ccccc2)c2ccccc2C1 (stereo not given) [Nefopam HCl],0.08
5,CC[C@H](C)C[C@H](C)CCCCCCCCC(=O)N[C@H]1C[C@@H](O)[C@@H](NCCN)NC(=O)[C@@H]2[C@@H](O)CCN2C(=O)[C@H]([C@H](O)CCN)NC(=O)[C@H]([C@H](O)[C@@H](O)c2ccc(O)cc2)NC(=O)[C@@H]2C[C@@H](O)CN2C(=O)[C@H]([C@@H](C)O)NC1=O [Caspofungin Acetate],-0.13
6,Nc1ccc(S(=O)(=O)Nc2ccnn2-c2ccccc2)cc1 [Sulfaphenazole],-0.02
7,O=C1CCc2cc(OCCCCc3nnnn3C3CCCCC3)ccc2N1 [Cilostazol],-0.63
8,Cc1nnc(NS(=O)(=O)c2ccc(N)cc2)s1 [Sulfamethizole],-0.31
9,O=C1c2cccc3c2[C@H](CCC3)CN1[C@@H]1CN2CCC1CC2 [Palonosetron],-0.39
10,CC[C@@H](CO)NCCN[C@@H](CC)CO [Ethambutol 2HCl],1.65
11,Cc1nccn1CC1CCc2c(c3ccccc3n2C)C1=O (stereo not given) [Ondansetron HCl],-0.06
12,CO/N=C(\C(=O)N[C@@H]1C(=O)N2C(C(=O)O)=C(CSc3nnnn3C)CS[C@H]12)c1csc(N)n1 [Cefmenoxime hydrochloride],0.37
13,CN(C/C=C/C#CC(C)(C)C)Cc1cccc2ccccc12 [Terbinafine HCl],0.54
14,O=C1c2cccc3c2[C@H](CCC3)CN1[C@@H]1CN2CCC1CC2 [Palonosetron HCl],-0.38
15,Cn1nnnc1SCC1=C(C(=O)O)N2C(=O)[C@@H](NC(=O)[C@H](OC=O)c3ccccc3)[C@H]2SC1 [Cefamandole nafate],-1.46
16,C#C[C@]1(O)CC[C@H]2[C@@H]3CCC4=CCCC[C@@H]4[C@H]3CC[C@@]21C [Lynestrenol],-0.82
17,COCCCN1CCC(NC(=O)c2cc(Cl)c(N)c3c2OCC3)CC1 [Prucalopride],0.77
18,CC(=O)O[C@H]1C[C@@H]2CC[C@@H]3[C@H](CC[C@@]4(C)[C@H]3C[C@H]([N+]3(C)CCCCC3)[C@@H]4OC(C)=O)[C@@]2(C)C[C@@H]1N1CCCCC1 [Vecuronium Bromide],0
19,COc1ccc(C2CNC(=O)C2)cc1OC1CCCC1 (stereo not given) [Rolipram],-0.29
20,CC(NCCC(c1ccccc1)c1ccccc1)c1ccccc1 (stereo not given) [Fendiline hydrochloride],-0.77

row,Compound,z-score of subpopulation abundance
1,C[C@@H]1[C@H](O)[C@@H](C)/C=C/C=C/C=C/C=C/C=C/C=C/C=C/[C@H](O[C@@H]2O[C@H](C)[C@@H](O)[C@H](N)[C@@H]2O)C[C@@H]2O[C@](O)(C[C@@H](O)C[C@@H](O)[C@H](O)CC[C@@H](O)C[C@@H](O)CC(=O)O[C@H]1C)C[C@H](O)[C@H]2C(=O)O [Amphotericin B],24.4
2,Oc1c(Cl)cc(Cl)c2cccnc12 [Chloroxine],11.5
3,C[C@]12CC[C@@H]3c4ccc(O)cc4CC[C@H]3[C@@H]1CC[C@@H]2O [Estradiol],-0.02
4,CO/N=C(\C(=O)N[C@@H]1C(=O)N2C(C(=O)O)=CCS[C@H]12)c1csc(N)n1 [Ceftizoxime],-0.12
5,CO/N=C(\C(=O)N[C@@H]1C(=O)N2C(C(=O)O)=CCS[C@H]12)c1csc(N)n1 [Ceftizoxime sodium],-0.54
6,CO/N=C(\C(=O)N[C@@H]1C(=O)N2C(C(=O)[O-])=C(C[n+]3cccc4c3CCC4)CS[C@H]12)c1csc(N)n1 [Cefpirome sulfate],-0.12
7,C[C@H]1COc2c(C3(N)CC3)c(F)cc3c(=O)c(C(=O)O)cn1c23 [Pazufloxacin mesylate],0.86
8,CCCCCCCCCCCCCCCC[N+](C)(C)C [Cetrimonium Bromide (CTAB)],3.88
9,C#CCN[C@@H]1CCc2ccccc21 [Rasagiline Mesylate],0.5
10,Cc1ccc(S(=O)(=O)NC(=O)NN2CC3CCCC3C2)cc1 (stereo not given) [Gliclazide],-0.08
11,CNCCCC1c2ccccc2C=Cc2ccccc21 [Protriptyline hydrochloride],0.57
12,COc1ccc2c(c1)c(CC(=O)O)c(C)n2C(=O)c1ccc(Cl)cc1 [Indomethacin],-0.17
13,O=C1NC(=O)C(c2ccccc2)(c2ccccc2)N1 [Phenytoin],0.23
14,CC(C[N+](C)(C)C)OC(N)=O (stereo not given) [Bethanechol chloride],0.8
15,CNCCCN1c2ccccc2CCc2ccccc21 [Desipramine Hydrochloride],-0.28
16,C[C@H](NCc1ccc(OCc2cccc(F)c2)cc1)C(N)=O [Safinamide Mesylate],0.54
17,COc1c(N2CCNC(C)C2)c(F)cc2c(=O)c(C(=O)O)cn(C3CC3)c12 (stereo not given) [Gatifloxacin],0.36
18,CCN(CC)CCOCCOC(=O)C1(c2ccccc2)CCCC1 [Pentoxyverine Citrate],0.06
19,COc1ccnc(C[S+]([O-])c2nc3cc(-n4cccc4)ccc3[nH]2)c1C (stereo not given) [Ilaprazole sodium],-0.87
20,CC(C(O)c1ccc(O)cc1)N1CCC(Cc2ccccc2)CC1 (stereo not given) [Ifenprodil Tartrate],-0.38

# — the supplement of paper PMC8975748
